# Records with an inconclusive call do not appear. Activity calls are given as the source filed them. The call rests on the fitted dose curve; in most records, active means well fitted cell-killing curve with a large enough effect; inconclusive means small, poorly fitted or top-dose-only effect; inactive means flat fitted curve, though single readings scatter.
# Assay: qHTS of pediatric cancer cell lines to identify multiple opportunities for drug repurposing: Primary screen for TC32 cells (AID 1347089); further: nearly all actives have a fitted effect of over 60% in size
# Details: TC32 Ewing sarcoma viability, CellTiter-Glo luminescence, 48 h; series mostly up to 45.8 µM
# Summary of the method: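 Luminescent ATP read-out (CellTiter-Glo) of metabolically active TC32 cells after 48 h exposure. Concentration-response curves came from 11-point (MIPE, 0.78 nM–46 µM) or 8-point (NPC, 0.59 nM–46 µM) primary titrations; follow-up used 11 points.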
# Potency means the concentration at half of the fitted maximal effect.
row,SMILES,Potency
1,N=c1ccn2c(n1)O[C@H]1[C@@H](O)[C@@H](CO)O[C@H]12,1.04 µM (active)
2,NS(=O)(=O)OC[C@@H]1C[C@@H](n2ccc3c(N[C@H]4CCc5ccccc54)ncnc32)C[C@H]1O,1.65 µM (active)
3,O=C(Nc1cccc(Nc2ncc(Br)c(NCCc3cnc[nH]3)n2)c1)N1CCCC1,0.93 µM (active)
4,C=CC(=O)N1CCc2ccc(-n3c(=O)ccc4cnc5ccc(-c6cnn(C)c6)cc5c43)cc21,9.3 µM (active)
5,FC(F)(F)c1ccc(Nc2nc3ccc(Oc4ccnc(-c5ncc(C(F)(F)F)[nH]5)c4)cc3[nH]2)cc1,inactive
6,CC(O)(C#Cc1ccc2c(c1)N(c1nc(N)ncc1Cl)CC2)c1nccs1 (stereo unspecified),inactive
7,Nc1ccn(C[C@@H](CO)OCP(=O)(O)O)c(=O)n1,inactive
8,CNC(=O)c1ccc(Nc2cc(Nc3ccccc3S(=O)(=O)C(C)C)c3cc[nH]c3n2)nc1,2.62 µM (active)
9,CC(N[C@H]1CCCC[C@H]1NC(=O)c1ccc(Cl)cc1)c1cccc2ccccc12 (stereo partly specified),inactive
10,Cc1[nH]c(C=C2C(=O)Nc3ccccc32)c(C)c1CCC(=O)O,7.39 µM (active)
11,COc1cccc2c1C(=O)c1c(O)c3c(c(O)c1C2=O)C[C@@](O)(C(=O)CO)C[C@H]3O[C@H]1C[C@H](N)[C@H](O)[C@H](C)O1,0.93 µM (active)
12,CC(C)c1cnn2c(NCc3ccccc3)cc(NCCCCCCN)nc12,inactive
13,C[C@H](NCc1ccc(OCc2cccc(F)c2)cc1)C(N)=O,18.6 µM (active)
14,CCOC(=O)N1CCN([N+]([O-])=NOc2ccc([N+](=O)[O-])cc2C#N)CC1,3.7 µM (active)
15,COc1cccc2c1C(=O)c1c(O)c3c(c(O)c1C2=O)C[C@@](O)(C(=O)CO)C[C@@H]3O[C@H]1C[C@H](N)[C@@H](O)[C@H](C)O1,0.658 µM (active)
16,Oc1cc(-c2nc(-c3ccccc3)[nH]c2-c2ccncc2)ccc1Cl,inactive

row,SMILES,Potency
1,CCN(CC)CCCCNc1ncc2c(n1)N(C)C(=O)N(c1c(Cl)c(OC)cc(OC)c1Cl)C2,23.4 µM (active)
2,COc1cccc2c1C(=O)c1c(O)c3c(c(O)c1C2=O)C[C@@](O)(C(C)=O)C[C@H]3O[C@H]1C[C@H](N)[C@H](O)[C@H](C)O1,0.234 µM (active)
3,CN1[C@H]2CC(OC(=O)[C@@H](CO)c3ccccc3)C[C@H]1[C@H]1O[C@H]12 (stereo partly specified),inactive
4,Cc1cc(Nc2ncc3c(n2)N(C)C(=O)N(c2cc(NC(=O)c4cccc(C(F)(F)F)c4)ccc2C)C3)n(C)n1,1.47 µM (active)
5,C[N+](C)([O-])CCNc1ccc(NCC[N+](C)(C)[O-])c2c1C(=O)c1c(O)ccc(O)c1C2=O,5.23 µM (active)
6,C=CC[C@@H]1C=C(C)C[C@H](C)C[C@H](OC)[C@H]2O[C@@](O)(C(=O)C(=O)N3CCCC[C@H]3C(=O)O[C@H](C(C)=C[C@@H]3CC[C@H](O)[C@H](OC)C3)[C@@H](C)[C@@H](O)CC1=O)[C@@H](C)C[C@@H]2OC,inactive
7,CC(=O)OCC(=O)[C@@]1(O)CC[C@H]2[C@@H]3CCC4=CC(=O)CC[C@]4(C)[C@@H]3C(=O)C[C@@]21C,inactive
8,CCC(C(=O)O)C1CCC(C)C(C(C)C(O)C(C)C(=O)C(CC)C2OC3(C=CC(O)[C@@]4(CC[C@](C)(C5CC[C@@](O)(CC)C(C)O5)O4)O3)C(C)CC2C)O1 (stereo partly specified),5.23 µM (active)
9,CO[C@@H]1[C@@H](O)[C@H](O)[C@@H](n2c3c(Cl)cccc3c3c4c(c5c6cccc(Cl)c6[nH]c5c32)C(=O)NC4=O)O[C@@H]1CO,0.294 µM (active)
10,COc1ccc(S(=O)(=O)Nc2cc(-c3c(O)ccc4ccccc34)c(O)c3ccccc23)cc1,inactive
11,NC(=NCCCCCCN=C(N)N=C(N)Nc1ccc(Cl)cc1)N=C(N)Nc1ccc(Cl)cc1,inactive
12,C[C@]12CCC(=O)C=C1[C@@H]1CC1[C@H]1[C@H]3[C@@H]4C[C@H]4[C@@]4(CCC(=O)O4)[C@@]3(C)CC[C@H]12 (stereo partly specified),inactive
13,Cc1cncc2cccc(S(=O)(=O)N3CCCN(C(=O)CN)C[C@@H]3C)c12,10.4 µM (active)
14,CC(=CC(=O)Nc1ccccc1C(=O)O)c1ccc2ccccc2c1,inactive
15,COc1cc([C@@H]2c3cc4c(cc3[C@@H](O[C@@H]3O[C@@H]5CO[C@@H](c6cccs6)O[C@@H]5[C@H](O)[C@@H]3O)[C@H]3COC(=O)[C@H]23)OCO4)cc(OC)c1O,0.208 µM (active)

# Assay: qHTS of pediatric cancer cell lines to identify multiple opportunities for drug repurposing: Primary screen for DAOY cells (AID 1347090); further: nearly all actives have a fitted effect of over 55% in size
# Details: DAOY medulloblastoma viability, CellTiter-Glo luminescence, 48 h; series mostly up to 46 µM
# Summary of the method: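 Cell viability, CellTiter-Glo luminescence; 500-1,000 cells/well, 8- or 11-point titration, 48 h compound exposure at 37 degrees C, 5% CO2. Controls: DMSO neutral, bortezomib 2.3 µM final as positive.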
row,SMILES,Potency
1,COc1cc(O)c2c(c1)C1OC1C[C@H](O)[C@H](O)C(=O)C=CC[C@H](C)OC2=O (stereo partly specified),7.43 µM (active)
2,NS(=O)(=O)OC[C@@H]1C[C@@H](n2ccc3c(N[C@H]4CCc5ccccc54)ncnc32)C[C@H]1O,0.59 µM (active)
3,Oc1ccc(-c2ccc(-c3cc(Nc4cccc(CNC5CC5)c4)n[nH]3)cc2)c(O)c1,14.8 µM (active)
4,O=C(Nc1cccc(Nc2ncc(Br)c(NCCc3cnc[nH]3)n2)c1)N1CCCC1,18.7 µM (active)
5,C=CC(=O)N1CCc2ccc(-n3c(=O)ccc4cnc5ccc(-c6cnn(C)c6)cc5c43)cc21,5.9 µM (active)
6,O=C(Nc1cc2cc[nH]c2cn1)c1ccccc1,14.8 µM (active)
7,FC(F)(F)c1ccc(Nc2nc3ccc(Oc4ccnc(-c5ncc(C(F)(F)F)[nH]5)c4)cc3[nH]2)cc1,18.7 µM (active)
8,CC(O)(C#Cc1ccc2c(c1)N(c1nc(N)ncc1Cl)CC2)c1nccs1 (stereo unspecified),7.43 µM (active)
9,Nc1ccn(C[C@@H](CO)OCP(=O)(O)O)c(=O)n1,inactive
10,CN1CCc2c(c3ccccc3n2Cc2ccc(C(=O)NO)cc2)C1,3.72 µM (active)
11,CNC(=O)c1ccc(Nc2cc(Nc3ccccc3S(=O)(=O)C(C)C)c3cc[nH]c3n2)nc1,14.8 µM (active)
12,CC(N[C@H]1CCCC[C@H]1NC(=O)c1ccc(Cl)cc1)c1cccc2ccccc12 (stereo partly specified),0.0296 µM (active)
13,Cc1[nH]c(C=C2C(=O)Nc3ccccc32)c(C)c1CCC(=O)O,2.96 µM (active)
14,COc1cccc2c1C(=O)c1c(O)c3c(c(O)c1C2=O)C[C@@](O)(C(=O)CO)C[C@H]3O[C@H]1C[C@H](N)[C@H](O)[C@H](C)O1,0.935 µM (active)
15,CC(C)c1cnn2c(NCc3ccccc3)cc(NCCCCCCN)nc12,4.69 µM (active)
16,COc1cccc2c1C(=O)c1c(O)c3c(c(O)c1C2=O)C[C@@](O)(C(=O)CO)C[C@@H]3O[C@H]1C[C@H](N)[C@@H](O)[C@H](C)O1,1.87 µM (active)
17,Oc1cc(-c2nc(-c3ccccc3)[nH]c2-c2ccncc2)ccc1Cl,5.9 µM (active)
18,COc1cccc2c1C(=O)c1c(O)c3c(c(O)c1C2=O)C[C@@](O)(C(C)=O)C[C@H]3O[C@H]1C[C@H](N)[C@H](O)[C@H](C)O1,0.187 µM (active)
19,CN1[C@H]2CC(OC(=O)[C@@H](CO)c3ccccc3)C[C@H]1[C@H]1O[C@H]12 (stereo partly specified),inactive
20,Cc1cc(Nc2ncc3c(n2)N(C)C(=O)N(c2cc(NC(=O)c4cccc(C(F)(F)F)c4)ccc2C)C3)n(C)n1,0.935 µM (active)
21,C[N+](C)([O-])CCNc1ccc(NCC[N+](C)(C)[O-])c2c1C(=O)c1c(O)ccc(O)c1C2=O,inactive
22,C=CC[C@@H]1C=C(C)C[C@H](C)C[C@H](OC)[C@H]2O[C@@](O)(C(=O)C(=O)N3CCCC[C@H]3C(=O)O[C@H](C(C)=C[C@@H]3CC[C@H](O)[C@H](OC)C3)[C@@H](C)[C@@H](O)CC1=O)[C@@H](C)C[C@@H]2OC,inactive
23,O=C(Nc1nnc(-c2ccco2)o1)c1cc(-c2ccccc2)nc2ccccc12,14.8 µM (active)
24,CC(=O)OCC(=O)[C@@]1(O)CC[C@H]2[C@@H]3CCC4=CC(=O)CC[C@]4(C)[C@@H]3C(=O)C[C@@]21C,inactive
25,CCC(C(=O)O)C1CCC(C)C(C(C)C(O)C(C)C(=O)C(CC)C2OC3(C=CC(O)[C@@]4(CC[C@](C)(C5CC[C@@](O)(CC)C(C)O5)O4)O3)C(C)CC2C)O1 (stereo partly specified),11.8 µM (active)
26,CO[C@@H]1[C@@H](O)[C@H](O)[C@@H](n2c3c(Cl)cccc3c3c4c(c5c6cccc(Cl)c6[nH]c5c32)C(=O)NC4=O)O[C@@H]1CO,0.469 µM (active)
27,CC1=C(C(=O)Nc2cc3cn[nH]c3cc2F)C(c2ccc(Cl)cc2F)N=C(c2ccnc(Cl)c2)N1 (stereo unspecified),inactive
28,NC(=NCCCCCCN=C(N)N=C(N)Nc1ccc(Cl)cc1)N=C(N)Nc1ccc(Cl)cc1,5.9 µM (active)
29,C[C@]12CCC(=O)C=C1[C@@H]1CC1[C@H]1[C@H]3[C@@H]4C[C@H]4[C@@]4(CCC(=O)O4)[C@@]3(C)CC[C@H]12 (stereo partly specified),inactive
30,COc1cc([C@@H]2c3cc4c(cc3[C@@H](O[C@@H]3O[C@@H]5CO[C@@H](c6cccs6)O[C@@H]5[C@H](O)[C@@H]3O)[C@H]3COC(=O)[C@H]23)OCO4)cc(OC)c1O,0.372 µM (active)

# Source: PubChem BioAssay (NCATS)
